Measurements taken from PubChem BioAssay (Tox21).
Inconclusive results are not listed. A number with no mark means an inactive call. Active and inactive are the calls of the source. The call rests on the fitted dose curve; in most records, active means well fitted inhibition curve with a large enough effect in the repeat runs; inconclusive means weak or mixed curves; inactive means no such curve, though single readings can be large or run the other way.

target: Cytochrome P450 2C19 (Homo sapiens) (UniProt P33261); test: Cytochrome P450 Family 2 Subfamily C Member 19 (CYP2C19) small molecule antagonists: luciferase reporter qHTS assay (AID 1671197); settings: P450-Glo CYP2C19 enzyme, luciferin luminescence, 1 h; series mostly up to 115 µM; activity change, negative = inhibition: at the top concentration; further: nearly all actives have a fitted effect of over 65% in size
Excerpt: National Center for Advancing Translational Sciences [NCATS]
U.S. Environmental Protection Agency [EPA]
National Institutes of Environmental Health Sciences [NIEHS]
National Toxicology Program [NTP]
U.S. Food and Drug Administration [FDA]
Cytochrome P450 (CYP) enzymes are membrane-bound hemeproteins that play a key role in metabolism of drugs and xenobiotics. Evaluation of the effect of chemicals on CYP isozymes is useful to minimize the adverse drug reactions and toxicities in drug development process. Tox21 chemicals were tested for their effect on CYP enzyme activities by using P450-Glo (TM) screening systems (Promega Corporation, Madison, WI). These systems provide a luminescent method containing proluciferin substrates and are converted to luciferin products by CYP isozymes. The luciferin products formed are detected with a luciferin detection reagent, and the amount of light produced is proportional to CYP activity. P450-Glo (TM) CYP2C19 screening system (Catalog. No. V9880) was used to detect the compounds that interfere in CYP2C19 activity. The positive control compound used for CYP2C19 assay is ketoconazole (Sigma-Aldrich, St. Louis, MO).
Tox21 Assay Protocol Summary:
Two ul of enzyme-substrate mix was dispensed into medium binding white/solid 1536-well plates (Greiner Bio-One North America Inc., Monroe, NC) using a BioRaptr Flying Reagent Dispenser (FRD, Beckman Coulter, Brea, CA). Compounds dissolved in DMSO and positive control (ketoconazole) were transferred to the assay plates at 23 nl using a Pintool station (Wako, San Diego, CA). The assay plates were incubated at room temperature for 10 min. Then 2 ul of NADPH regeneration solution was added to each well of the assay plates using an FRD and incubated at 37C for 1 h. The reaction was stopped by adding 4 ul of detection reagent using an FRD and after 20 min incubation at room temperature the luminescence signal was measured using a ViewLux plate reader (Perkin Elmer, Shelton, CT). Data were expressed as relative luminescence units.
On the % scale 0 is the no-effect control and ±100 the full control effect; potency means the concentration at half of the fitted maximal effect.

Cytochrome P450 2C19 (Homo sapiens), sequence (P33261 whole entry, looked up): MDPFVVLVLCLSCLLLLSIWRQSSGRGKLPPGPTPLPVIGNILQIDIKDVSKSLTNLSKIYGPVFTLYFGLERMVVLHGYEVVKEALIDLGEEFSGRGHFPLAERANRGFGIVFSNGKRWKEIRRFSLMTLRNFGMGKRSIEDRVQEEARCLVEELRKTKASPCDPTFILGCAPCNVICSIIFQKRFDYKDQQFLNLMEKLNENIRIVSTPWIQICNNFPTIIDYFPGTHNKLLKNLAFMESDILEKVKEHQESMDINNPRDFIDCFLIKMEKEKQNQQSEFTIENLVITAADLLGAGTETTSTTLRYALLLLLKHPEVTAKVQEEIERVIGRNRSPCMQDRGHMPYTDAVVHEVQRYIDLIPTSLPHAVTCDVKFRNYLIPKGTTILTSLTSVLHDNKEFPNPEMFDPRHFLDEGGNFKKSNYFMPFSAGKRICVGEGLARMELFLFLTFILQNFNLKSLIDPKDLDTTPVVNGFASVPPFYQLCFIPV

Structure (SMILES) | activity change, negative = inhibition | Potency
C1CSCCS1 | -19.2% | 
O=c1[nH]c(=O)n([C@H]2C[C@H](O)[C@@H](CO)O2)cc1C(F)(F)F | -8.2% [at 52.9 µM] | 
CC(=O)Nc1ccc(C)c(Cl)c1 |  | 22.4 µM (active)
C/C(=N\O)[C@@H](C)NCC(C)(C)CN[C@H](C)/C(C)=N/O | 14.8% [at 52.9 µM] | 
O=C(O)[C@@H]1CSCN1 | 10.6% [at 52.9 µM] | 
O=C1CCCCCCCCCCC(=O)OCCO1 |  | 35.6 µM (active)
CC(C)O | -14.5% | 
CC(C)Nc1nc(N)nc(Cl)n1 | 5.89% | 
CCCc1c2oc(C(=O)O)cc(=O)c2cc2c(=O)cc(C(=O)O)n(CC)c12 | -2.73% [at 52.9 µM] | 
CC1(C)O[C@@H]2C[C@H]3[C@@H]4CCC5=CC(=O)CC[C@]5(C)[C@@]4(F)[C@@H](O)C[C@]3(C)[C@]2(C(=O)CCl)O1 |  | 34.7 µM (active)
OC[C@H]1O[C@@H](O[C@H]2[C@H](O)[C@@H](O)[C@H](O)O[C@@H]2CO)[C@H](O)[C@@H](O)[C@H]1O | 2.53% | 
C=CCCCCCCCCO | 26% | 
COc1ccc2nc(NC(=O)Nc3ccccc3)sc2c1 |  | 21.9 µM (active)
CCCCCCOc1ccc(N)cc1 |  | 2 µM (active)
CCCNC(C)C(=O)Nc1c(C)csc1C(=O)OC (stereo not given) | -14% [at 52.9 µM] | 
COc1ccc(Nc2ccc(OC)cc2)cc1 |  | 2.29 µM (active)
Clc1cccc(-c2cc(Cl)cc(Cl)c2)c1 |  | 30.6 µM (active)
CCc1cc(Cl)c(OC)c(C(=O)NC[C@@H]2CCCN2CC)c1O | 8.03% [at 52.9 µM] | 
CCCN(CCC)C(=O)C(CCC(=O)O)NC(=O)c1ccccc1 (stereo not given) | 12.4% [at 52.9 µM] | 
FC(F)(F)c1ccccc1 | 33.1% | 

Structure (SMILES) | activity change, negative = inhibition | Potency
COC(C)CCO (stereo not given) | 3.54% | 
CCCCCCCCCCCCCCCCOP(=O)([O-])OCC[N+](C)(C)C | 11.2% [at 52.9 µM] | 
O=C(CCCl)NCc1ccccc1 | -3.94% [at 52.9 µM] | 
Cc1nc(N)nc(N)c1-c1ccc(Cl)c(Cl)c1 | 0.376% [at 52.9 µM] | 
CCOC(=O)NCCC[Si](OCC)(OCC)OCC | -11.3% | 
Cc1ccc([N+](=O)[O-])c(N)c1 |  | 38.9 µM (active)
NC/C=C/C(=O)O | -1.27% [at 52.9 µM] | 
Oc1ccccc1C=NCc1ccccc1 | -10.1% [at 52.9 µM] | 
CCCCC1CCC(=O)O1 (stereo not given) | 22.7% | 
CCN(CCCc1ccccc1)CCCc1ccccc1 |  | 6.92 µM (active)
Cc1cc(S(=O)(=O)O)c(N)cc1Cl |  | 80.5 µM (active)
CCN(CC)CCOc1ccc(Cc2ccccc2)cc1 |  | 0.55 µM (active)
C=CC1CO1 (stereo not given) | 14.7% | 
CC(=O)OC(C)OC(C)=O | -20.7% | 
CCCCCCCCc1ccc(S(=O)(=O)O)cc1 | -17.3% | 
CC1CN(c2ccccc2)NC1=O (stereo not given) |  | 12.6 µM (active)
CN(C)Cc1ccccc1 | -22.2% | 
CN1CCN(c2c(F)cc3c(=O)c(C(=O)O)cn4c3c2SCC4)CC1 | -6.61% [at 52.9 µM] | 
Cc1c[nH]c(=S)[nH]c1=O |  | 79.9 µM (active)
Cc1nc(-c2ccccn2)ncc1C(=O)Nn1cc(C)c2cc(F)ccc21 |  | 56.4 µM (active)
